# In PubChem BioAssay (NCI):
# This is part of a sample that, as a whole, favours compounds with a hit. Of some 79,000 tested, about 15% had one in any assay. Active and inactive are the calls of the source. Cut-off read from the data, not from the text of the source: active = growth inhibition above about 70%; inactive = the rest.
# Assay: NCI Yeast Anticancer Drug Screen. Data for the bub3 strain (AID 167)
# Conditions: S. cerevisiae bub3 mutant strain, at 50.0 µM, hits give high values
# How it was run: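 Yeast carrying a defined mutation is treated with each compound, and growth is compared with that of vehicle-exposed cells to give inhibition.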
row,Structure (SMILES),growth inhibition
1,Cc1c(Cl)cccc1N=C=S,-0.95% (inactive)
2,NNC(=O)CCCCl,-21.3% (inactive)
3,O=C(O)CC1=CCCCC1,-4.65% (inactive)
4,CCOc1ccccc1NC(=O)CCl,18.9% (inactive)
5,CN(C)c1ccc(O)c2c1CC1CC3C(N(C)C)C(=O)C(C(N)=O)=C(O)C3(O)C(=O)C1=C2O (configuration not stated),3.6% (inactive)
6,CCOC(=O)CNC,10.3% (inactive)
7,CN(C)CCOC(=O)Nc1ccc(Cc2ccc(NC(=O)OCCN(C)C)cc2)cc1,8.7% (inactive)
8,NC(CCl)=NCC12CC3CC(CC(C3)C1)C2,54% (inactive)
9,CC(C)(C)NCCC(O)c1cc(C(F)(F)F)nc2c(C(F)(F)F)cccc12 (configuration not stated),-11.9% (inactive)
10,OCc1cccnc1,-18.5% (inactive)
11,C/C(O)=C(/C=N/C(=S)Nc1ccccc1)C(=O)Nc1ccccc1C,27.7% (inactive)
12,CN1CCCN(C(c2ccccc2)c2ccc(Br)cc2)CC1 (configuration not stated),30.9% (inactive)
13,CC(=O)NC(O)C(Cl)Cl (configuration not stated),-5.7% (inactive)
14,CCCCCC#CC(=O)O,-7.3% (inactive)
15,COc1ccc(C(=O)C(=O)c2ccccc2)cc1,11.1% (inactive)
16,OCCc1ccc(Cl)cc1,-1.3% (inactive)
17,NNc1ncnc2nc[nH]c12,-15.9% (inactive)
18,CCC(=O)C1C(=O)c2ccccc2C1=O,6.1% (inactive)
19,O=C(O)CCCCCNC(=O)OCc1ccccc1,3.25% (inactive)

row,Structure (SMILES),growth inhibition
1,C=C(OC(C)=O)c1ccccc1,28.3% (inactive)
2,Clc1ncnc2nc[nH]c12,0.35% (inactive)
3,C=CCN1CCCC1=O,-16.2% (inactive)
4,CCCCCCCCCCCCCCCCCCSC(=N)N,29.3% (inactive)
5,NC(=S)N/N=C/c1ccc(OC(=O)COc2ccccc2)cn1,-11% (inactive)
6,Cn1c(=O)c2[nH]c(CCCCC(=O)O)nc2n(C)c1=O,-39.4% (inactive)
7,COC1=C(OC)C(=O)C(SC/C=C(\C)CCCC(C)CCCC(C)CCCC(C)C)=CC1=O (configuration not stated),-52.6% (inactive)
8,C/C(=N\O)c1ccccn1,-8.85% (inactive)
9,O=C(O)Cc1cccc2ccccc12,-9.65% (inactive)
10,CC(=O)NC(CCC(=O)c1ccccc1)C(=O)O (configuration not stated),0% (inactive)
11,C[n+]1c(/C=C\C=C\N2CCCCC2)sc2ccccc21,31.6% (inactive)
12,Nc1nc(N)nc(N2CCCCC2)n1,-4.25% (inactive)
13,CCCC1OC(c2ccco2)OCC1CC (configuration not stated),-0.05% (inactive)
14,COC(=O)C1(CC(C)=O)NC(=S)NC(=O)C1C#N (configuration not stated),-30.1% (inactive)
15,CC(c1ccccc1)N(C)C (configuration not stated),5.9% (inactive)
16,CCOC(OCC)C(=O)c1ccccc1,6.25% (inactive)
17,Cc1cc(CC(=O)NCCO)n(CCO)c(=O)c1,-2.7% (inactive)
18,CCOC(=O)/C(O)=C(\C=N\C(=S)Nc1ccc(Cl)c(Cl)c1)C(=O)OCC,49.5% (inactive)
